# Experimental data from PubChem BioAssay (NCI).
# About 83,000 compounds went through this panel and 20% of them were active in at least one assay; those are over-represented in the sample as a whole.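 Each cell line was grown in a 96-well plate and treated with one concentration of compound for 48 hours. Values below 10 were considered active.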 Values without a mark were called inactive. Active and inactive are the calls of the source.
# Test system: BT-549 breast
# Assay: NCI-60 one-dose screen, 48 h (100 = growth as untreated, 0 = no growth, -100 = all killed)
# Settings: 10 µM unless noted
# Procedure: Growth inhibition of the BT-549 human tumor cell line is measured as a screen for anti-cancer activity. Cells are grown in 96 well plates and exposed to the test compound for 48 hours. Compounds are tested at a single concentration, which is 10^-5 M for most compounds. The reported endpoint is percent growth (GI% or GIPRCNT), where numbers from 0 - 100% represent growth inhibition, and numbers from -100% - 0 represent cell death. For example, a value of 40 represents 60% growth inhibition. A value of 0 means no net growth occurred over the course of the experiment. A value of -40 indicates 40% of cells at the beginning of the experiment died by the end of the experiment. A value of -100 means all cells are dead at the end of the experiment.
# NCI-60 Human Tumor Cell Lines Screen was performed using the standard one-dose NCI protocol, which is described in more detail at https://dtp.cancer.gov/discovery_development/nci-60/default.htm.
# Compounds with GIPRCNT values below 10 were considered active. Activity score was based on GIPRCNT using the following formula: […]
# Score is 0 for GIPRCNT values of 100 or above, 50 for GIPRCNT values of 0, and 100 for GIPRCNT values of -100.
row,Structure (SMILES),growth
1,COc1ccc(/C=C2\SC(=O)N(Cc3cc(=O)oc4ccc(OC)cc34)C2=O)cc1,77.4%
2,COc1ccc2cnc(N)c(C#Cc3cc(C(=O)Nc4ccc(CN5CCN(C)CC5)c(C(F)(F)F)c4)cnc3C)c2c1,54.7%
3,COc1ccc(C(=O)c2no[n+]([O-])c2C(=O)c2ccc(OC)cc2)cc1,50.3%
4,Nc1nc2c(c3cnccc13)C(c1ccc(Cl)c(Cl)c1)Cc1cnccc1-2 (stereo not given),-39.1% (active)
5,O=C(Nc1cccc(Cn2c(=O)[nH]c3ccc(Oc4ncccn4)cc3c2=O)c1)c1cc(Cl)cc(Cl)c1,-3.71% (active)
6,CC(O)CN(CCO)CCN(CCO)CC(C)O (stereo not given),105%
7,COc1cccc2c1n([O-])c1cccc(OC)c1[n+]2=O,71.5%
8,O=C(/C=C1\C(=O)N(Cc2ccc([N+](=O)[O-])cc2)c2ccccc21)c1ccc(OCCN2CCCCC2)cc1,-80% (active)
9,C[C@H]1C[C@@H](n2cnc3c(N)nccc32)[C@H](O)[C@@H]1O,93.7%
10,COc1cc2c(c3c1c(=O)c1cccc(F)c1n3C)C=CC(C)(C)O2,100%
11,COc1cc(-c2nc(/C=C3/C(=O)Nc4ccccc43)c3ccccn23)cc(OC)c1OC,94%
12,COC1(OC)N=C(N)C2(C#N)C3(C(=O)Nc4ccccc43)C12C#N (stereo not given),62.5%
13,COc1cc2cc3cc4cc(OC)c(OC)cc4c(C)[n+]3cc2cc1OC (tested in a mixture with another compound),85.5%
14,COc1ccc(/C=C/C(=O)/C=C/c2cc3ccccc3[nH]c2=O)cc1,64.9%
15,C[C@@H](c1ccc2c(c1)[nH]c1ccc(Cl)cc12)c1nc2ccc(Cl)cc2[nH]1,68.2%
16,N=C(N)c1ccc(-c2ccc(-c3ccc(Cl)cc3)s2)s1,76.4%
17,O=C(NCCCl)Nc1nccnc1OCc1ccc(F)cc1,88.8%
18,Oc1ccc2ccccc2c1/C=N\Nc1ccccn1,22.2%
19,O=C(O)CC1Cc2ccccc2C1C(=O)O (stereo not given),89.7%
20,O=C1CCNC1,105%

row,Structure (SMILES),growth
1,CCCC(CCC)Oc1ccc(CCCC2=C(O)c3ccccc3C(=O)C2=O)cc1,35.5%
2,OCCN1CCCN(CCCN2c3ccccc3Sc3ccc(C(F)(F)F)cc32)CC1,72.3%
3,CCOc1ccc(/C=N/NC(=O)c2cccc3ccccc23)cc1OCC,86.5%
4,CC1(C)Oc2cc3oc(=O)ccc3cc2C[C@@H]1OCCOS(=O)(=O)c1ccc(C#N)cc1,90.3%
5,c1cc(C2CCCCC2)ccc1OCCCCCCN1CCNCC1,83%
6,COc1ccc(/C=C2\CCCC3=C2N=C2SC=NN2C3c2ccc(OC)c(OC)c2)cc1OC (stereo not given),38.5%
7,Oc1ccccc1/C=N/N=C\c1ccccc1Cl,86.2%
8,COc1ccc2oc(=O)cc(CN3C(=O)S/C(=C\c4ccc(Cl)cc4)C3=O)c2c1,91.5%
9,COc1ccc(-c2nc(SCC(C)C)nc(Nc3ccc(C)cc3)c2C#N)cc1,85.8%
10,CCN(CC)CCOC(=O)c1cccnc1,105%
11,COc1ccc(C(O)(c2ccccc2)C(C(=O)O)c2ccccc2)cc1 (stereo not given),94.7%
12,Cc1ccc2c(c1)C(=O)CCS2,101%
13,COc1ccccc1Nc1nnc(COc2ccc(CNC(=O)CCCC/C=C/C(C)C)cc2OC)o1,85.6%
14,BrCCCOc1ccc(Oc2ccc(OCCCBr)cc2)cc1,91%
15,O=C1C(Cl)=C(Nc2ccc(Nc3ccccc3)c(NC3=C(Cl)C(=O)c4ccccc4C3=O)c2)C(=O)c2ccccc21,53.3%
16,CCC(C)C1NC(=O)C(CCCCN)NC(=O)C(CCCCN)NC(=O)C(CC(C)C)NC(=O)C(CCCCN)NC(=O)C(C(C)CC)NC(=O)C(C(C)C)NC(=O)C(C(C)CC)NC(=O)C(CCCCN)NC(=O)C(CCCCN)NC(=O)C(C)NC(=O)C(CCCCN)NC(=O)C(CC(C)C)NC1=O (stereo not given),35.5%
17,CCCCCCCCCCCCCCCCNC(=O)Nc1ccc(C)c(NC(=O)NCCCCCCCCCCCCCCCC)c1,104%
18,COc1cc([C@@H]2c3cc4c(cc3[C@H](O)[C@H]3COC[C@@H]23)OCO4)cc(OC)c1OC,90.6%
19,C=C(NC(=O)[C@H](C(C)C)N(C)c1cccc2[nH]ccc12)C(=O)OC,95.3%
20,CCCCCCCCCCCCCCCCC(=O)O.CCCCCCCCCCCCCCCCCC(=O)O.CCCCCCCCCCCCCCCCCC(=O)O.CCCCCCCCCCCCCCCCCC(=O)O.CCCCCCCCCCCCCCCCCC(=O)O.CO[CH-]OC12COC1CC(O)C1(C)C(O)C(OC(C)O)C3=C(C)C(OC(=O)C(O)C([NH-])c4ccccc4)CC(O)(C(OC(=O)c4ccccc4)C21)C3(C)C.[Cu+].[Zn].[Zn].[Zn].[Zn].[Zn] (stereo not given),46.2%
